Records with an inconclusive call do not appear. Where a call stands in place of a potency, no number is given. Activity calls are given as the source filed them. The call rests on the fitted dose curve; in most records, active means well fitted activation curve with a large enough effect; inconclusive means small, poorly fitted or top-dose-only effect; inactive means no such curve, though single readings can be large or run the other way.

Relaxin receptor 2 (Homo sapiens), sequence (Q8WXD0 whole entry, looked up): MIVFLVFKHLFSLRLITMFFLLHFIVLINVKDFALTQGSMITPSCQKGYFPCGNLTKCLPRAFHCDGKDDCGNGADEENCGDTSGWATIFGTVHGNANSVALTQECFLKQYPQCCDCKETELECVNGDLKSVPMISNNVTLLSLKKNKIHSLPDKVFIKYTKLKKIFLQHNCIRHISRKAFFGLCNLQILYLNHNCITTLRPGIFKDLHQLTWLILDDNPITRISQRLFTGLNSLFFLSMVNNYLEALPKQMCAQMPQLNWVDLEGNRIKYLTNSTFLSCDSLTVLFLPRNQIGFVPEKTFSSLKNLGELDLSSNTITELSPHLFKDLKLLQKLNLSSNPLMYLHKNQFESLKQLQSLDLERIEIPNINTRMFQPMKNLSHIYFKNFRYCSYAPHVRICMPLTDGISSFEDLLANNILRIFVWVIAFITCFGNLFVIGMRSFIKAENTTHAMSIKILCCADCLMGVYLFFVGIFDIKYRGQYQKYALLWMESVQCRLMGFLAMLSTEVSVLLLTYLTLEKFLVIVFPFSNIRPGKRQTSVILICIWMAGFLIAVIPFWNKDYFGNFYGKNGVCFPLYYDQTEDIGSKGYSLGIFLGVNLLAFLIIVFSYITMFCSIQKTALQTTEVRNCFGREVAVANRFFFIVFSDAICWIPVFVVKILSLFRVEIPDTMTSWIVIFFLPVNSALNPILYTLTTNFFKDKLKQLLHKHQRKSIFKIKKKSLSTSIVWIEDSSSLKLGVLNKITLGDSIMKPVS

The target of the assay is Relaxin receptor 2 (Homo sapiens) (UniProt Q8WXD0). The assay is described as follows: qHTS Assay for Agonists of the Relaxin Receptor RXFP1: RXFP2 SAR. The conditions noted are these: HEK293 RXFP2 cAMP TR-FRET agonist, 30 min; series mostly up to 78.1 µM. The source says:
The relaxin hormone is involved in the variety of biological functions in normal tissues and diseases. The role of relaxin is well-established in female reproduction and parturition, mammary gland and endometrial development, maintenance of myometrial quiescence during pregnancy. Relaxin signaling through its G protein-coupled receptor (GPCR) RXFP1 results in ECM remodeling through regulation of collagen deposition, cell invasiveness, proliferation and overall tissue homeostasis. […] Recombinant human relaxin (rhRlx) is currently being tested in clinical trials as a protective agent in congestive heart failure, in treating severe preeclampsia, and as an anti-fibrotic agent in systemic sclerosis. Upon relaxin binding RXFP1 activation leads to the activation of adenylate cyclase (AC) via Gs. cAMP will activate PKA, which phosphorylates many signaling proteins. Thus, detection of cAMP increase is an easy and reliable indication of relaxin receptor activation. To screen for agonists of the relaxin receptor, a HEK293T cell line stably transfected with RXFP1 was used. RXFP1 activation was assayed by changes in cAMP levels as detected with a time-resolved fluorescence energy transfer (TR-FRET) cAMP detection kit. This assay measures activation of a cell expressing RXFP2, another GPCR targeted by relaxin, to determine the selectivity of compounds for RXFP1. NIH Chemical Genomics Center [NCGC] NIH Molecular Libraries Probe Production Centers Network [MLPCN] MLPCN Grant: R03 MH085705-01A1 Assay Submitter (PI): Alexander Agoulnik
This is a cell-based assay for cAMP second messenger response to screen for agonists of the RXFP2 receptor. The assay was conducted in the presence of a PDE4 inhibitor (Ro 20174). The cells were lysed and the cAMP levels were measured with a TR-FRET cAMP kit. Presence of cAMP in the cell lysate disrupts binding between the cryptate-labeled anti-cAMP and d2-labeled cAMP pair, leading to a decrease in the TR-FRET signal. Data were normalized to the controls for basal activity (buffer only) and 100% activity (29 nM porcine relaxin). The EC50 values were determined from concentration-response data modeled with the standard Hill equation 1536-well assay protocol for the HEK293 RXFP2 cAMP assay: (1) Add 3 ul HEK293 RXFP2 cell culture. 2000 cells/well in DMEM/F12, 10% FBS, 1x Pen/Strep (dispensed offline with MultiDrop Combi). (2) Incubate 16-24 hr at 37C, 5% CO2. (3) Add 1 ul 400uM Ro20174 in DPBS, 0.05% BSA, 0.005% Tween 20. (3) Add 23 nl compounds in DMSO solution. Final concentration was 0.5 - 58 uM. (4) Incubate 30 min at 37C, 5% CO2. (5) Add 1 ul cAMP-d2 in lysis buffer (HTRF cAMP HiRange kit, CisBio). (6) Add 1 ul anti-cAMP antibody-cryptate in lysis buffer (HTRF cAMP HiRange kit, CisBio). (7) Incubate 30 min at room temperature. (6) Detect the assay plate in a ViewLux plate reader (PerkinElmer) with Ex=320 nm, Em1=615 nm and Em2=665 nm. Keywords: relaxin, RXFP1, RXFP2, G-protein coupled receptor, cAMP, agonist, high throughput screening, MLSMR, MLSCN, NIH Roadmap, qHTS and NCGC
On the technique in general: In qHTS, concentration-response curves come from the screen itself.
Consider `COCCOc1ccccc1C(=O)Nc1cccc(C(F)(F)F)c1`, for which the Potency entry is “inactive”.

Consider `COc1ccccc1C(=O)Nc1ccccc1C(=O)N(C)c1cccc(C(F)(F)F)c1`, for which the Potency entry is “inactive”. Next, `O=C(Nc1cccc(C(F)(F)F)c1)c1ccccc1NC(=O)C1CC1`: “inactive”; `O=C(Nc1cccc(S(=O)(=O)C(F)(F)F)c1)c1ccccc1NC(=O)c1ccccc1OCC(F)(F)F`: “inactive”.

As for `O=C(Nc1cccc(S(=O)(=O)C(F)(F)F)c1)c1ccccc1NC(=O)C1CCCCC1`, the Potency entry is “inactive”. To `CCOc1ccccc1C(=O)Nc1ncccc1C(=O)Nc1cccc(S(=O)(=O)C(F)(F)F)c1` belongs “inactive”; to `COc1ccccc1CNc1ccccc1C(=O)Nc1cccc(C(F)(F)F)c1`, “inactive”; to `O=C(Nc1cccc(-c2cccc(C(F)(F)F)c2)c1)c1ccccc1NC(=O)C1CCCCC1`, “inactive”.

For the compound `Cc1ccccc1C(=O)Nc1ccccc1C(=O)Nc1cccc(C(F)(F)F)c1`, the Potency result was “inactive”. Next, `CCSc1ccccc1C(=O)Nc1ccccc1C(=O)Nc1cccc(S(=O)(=O)C(F)(F)F)c1`: “inactive”; `COc1cccc(OC)c1C(=O)Nc1ccccc1C(=O)Nc1cccc(C(F)(F)F)c1`: “inactive”; `O=C(NCc1ccco1)c1ccccc1NC(=O)c1ccccc1NC(=O)C1CCCCC1`: “inactive”.

For the compound `O=C(Nc1cccc(-c2ccccc2C(F)(F)F)c1)c1ccccc1NC(=O)C1CCCCC1`, the Potency result is “inactive”. As for `CCOc1ccccc1C(=O)Nc1ccccc1C(=O)Nc1cccc(C(F)(F)F)c1`, the Potency is 9.4 µM (active). With `Cc1ccccc1NC(=O)c1ccccc1NC(=O)C1CCCCC1`, the Potency result is “inactive”.

On to `O=C(Cc1ccccc1)Nc1ccccc1C(=O)Nc1cccc(C(F)(F)F)c1`, for which the Potency entry is “inactive”. To `COc1ccc(C(=O)Nc2ccccc2C(=O)Nc2cccc(C(F)(F)F)c2)cc1` belongs “inactive”. With `Cc1cccc(NC(=O)c2ccccc2NC(=O)C2CCCCC2)c1`, the Potency result was “inactive”. Take `O=C(NCc1cccc(C(F)(F)F)c1)c1ccccc1NC(=O)C1CCCCC1`: the Potency result was “inactive”. On to `CCOc1ccccc1C(=O)Nc1ccccc1C(=O)Nc1cccc(S(=O)(=O)C(F)(F)F)c1`, for which the Potency was 7.47 µM (active). Next, `CCOc1ccccc1C(=O)NCCC(=O)Nc1cccc(S(=O)(=O)C(F)(F)F)c1`: “inactive”. To `O=C(Nc1cccc(C(F)(F)F)c1)c1ccccc1NC(=O)C1CCCCC1` belongs “inactive”. To `O=C(Nc1cccc([N+](=O)[O-])c1)c1ccccc1NC(=O)C1CCCCC1` belongs “inactive”; to `COc1cccc(NC(=O)c2ccccc2NC(=O)C2CCCCC2)c1`, “inactive”; to `CC(C)(C)c1cccc(NC(=O)c2ccccc2NC(=O)C2CCCCC2)c1`, “inactive”.

Take `CCC(CC)C(=O)Nc1ccccc1C(=O)Nc1cccc(C(F)(F)F)c1`: the Potency result is “inactive”.

In the case of `O=C(Nc1cccc(F)c1)c1ccccc1NC(=O)C1CCCCC1`, the Potency result was “inactive”. To `O=C(Nc1cccc(SC(F)(F)F)c1)c1ccccc1NC(=O)C1CCCCC1` belongs “inactive”; to `O=C(Nc1cccc(C(F)(F)F)c1)c1ccccc1NC(=O)C1CCCCCC1`, “inactive”; to `COc1ccccc1C(=O)Nc1ccccc1C(=O)Nc1cccc(S(=O)(=O)C(F)(F)F)c1`, “inactive”. Next, `O=C(Nc1cccc(C(F)(F)F)c1)c1ccccc1NC(=O)C1CCC1`: “inactive”; `COc1ccccc1C(=O)Nc1ccc(C(=O)Nc2cccc(C(F)(F)F)c2)cc1`: “inactive”; `COc1ccccc1C(=O)N(C)c1ccccc1C(=O)N(C)c1cccc(C(F)(F)F)c1`: “inactive”. On to `CCOc1ccccc1C(=O)Nc1cnccc1C(=O)Nc1cccc(S(=O)(=O)C(F)(F)F)c1`, for which the Potency result was “inactive”. Next, `COCCOc1ccccc1C(=O)Nc1ccccc1C(=O)Nc1cccc(C(F)(F)F)c1`: 5.29 µM (active); `O=C(Nc1cccc(Br)c1)c1ccccc1NC(=O)C1CCCCC1`: “inactive”. Next, `O=C(Nc1cccc(Cl)c1)c1ccccc1NC(=O)C1CCCCC1`: “inactive”; `COc1ccccc1-c1ccccc1C(=O)Nc1cccc(C(F)(F)F)c1`: “inactive”.

Turning to `CSc1cccc(NC(=O)c2ccccc2NC(=O)C2CCCCC2)c1`, the Potency result was “inactive”. Next, `COCCNc1ccccc1C(=O)Nc1cccc(C(F)(F)F)c1`: “inactive”.

The values above are taken from PubChem BioAssay AID602258 (National Center for Advancing Translational Sciences (NCATS), 2012).
